In PubChem BioAssay (NCI):
About 83,000 compounds went through this panel and 20% of them were active in at least one assay; those are over-represented in the sample as a whole.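 The test compound was applied at a single concentration to cells in 96-well plates for 48 hours, and percent growth was recorded.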 Values without a mark were called inactive. The source made the active and inactive calls. How the source made its calls: active means growth percent below 10; inactive means the rest.

Tests used:
Assay in all cases: NCI-60 one-dose screen, 48 h (100 = growth as untreated, 0 = no growth, -100 = all killed)
Conditions in all cases: 10 µM
RPMI-8226 leukemia = test system: RPMI-8226 leukemia
OVCAR-8 ovarian = test system: OVCAR-8 ovarian
OVCAR-5 ovarian = test system: OVCAR-5 ovarian
OVCAR-4 ovarian = test system: OVCAR-4 ovarian
SK-OV-3 ovarian = test system: SK-OV-3 ovarian
IGROV1 ovarian = test system: IGROV1 ovarian
OVCAR-3 ovarian = test system: OVCAR-3 ovarian
HS 578T breast = test system: HS 578T breast
NCI/ADR-RES ovarian = test system: NCI/ADR-RES ovarian
T-47D breast = test system: T-47D breast
BT-549 breast = test system: BT-549 breast
MDA-MB-435 melanoma = test system: MDA-MB-435 melanoma
SW-620 colon = test system: SW-620 colon
MCF7 breast = test system: MCF7 breast
HCT-116 colon = test system: HCT-116 colon
HCC-2998 colon = test system: HCC-2998 colon
KM12 colon = test system: KM12 colon
MDA-MB-468 breast = test system: MDA-MB-468 breast

Compound | growth (RPMI-8226 leukemia) | growth (OVCAR-8 ovarian) | growth (OVCAR-5 ovarian) | growth (OVCAR-4 ovarian) | growth (SK-OV-3 ovarian) | growth (IGROV1 ovarian) | growth (OVCAR-3 ovarian) | growth (HS 578T breast) | growth (NCI/ADR-RES ovarian) | growth (T-47D breast) | growth (BT-549 breast) | growth (MDA-MB-435 melanoma) | growth (SW-620 colon) | growth (MCF7 breast) | growth (HCT-116 colon) | growth (HCC-2998 colon) | growth (KM12 colon) | growth (MDA-MB-468 breast)
COc1ccc([C@H]2C(C(=O)c3ccc(Cl)cc3)C3(N[C@@H]2c2ccccc2)C(=O)Nc2ccc(Cl)cc23)cc1 (stereo partly drawn) | -11% (active) | 15.3% | -23.4% (active) | 20.4% | 17.3% | -1.76% (active) | -10.8% (active) | -10.1% (active) | -47.1% (active) | 9.93% (active) | 7.71% (active) | -57.5% (active) | 4.15% (active) | -4.24% (active) | 2.1% (active) | -59.3% (active) | -23.4% (active) | -3.62% (active)
CC(=O)Nc1ccc(-n2cnc3cc(-c4ccc(O)cc4)ccc32)cc1F | 14.3% | 15.9% | 42.7% | 61% | 13% | 35.9% | 6.74% (active) | 18.7% | 4.16% (active) | 29.9% | 60.3% | -25.7% (active) | 28.2% | 26.3% | 13.9% | 33.3% | 4.96% (active) | -12.3% (active)
COc1cc(C2CC(c3ccccc3)=Nc3c(N)nc(N)nc3N2)ccc1Oc1nc(Nc2ccc(F)cc2)nc(N(C)C)n1 (stereo not drawn) | 13.5% | 40.4% | 85.8% | 35.5% | 87.2% | 50.8% | 36.4% | 48.1% | 36.8% | 54.4% | 45% | 15.4% | 44.6% | 2.04% (active) | 3.43% (active) | 47.7% | 31.6% | 1.47% (active)
NC1=NC(c2ccccc2Cl)N=C(Nc2nn[nH]n2)N1 (stereo not drawn) | 99.2% | 102% | 118% | 99.8% | 123% | 115% | 107% | 103% | 104% | 99.1% | 107% | 102% | 106% | 93.3% | 103% | 104% | 100% | 103%
O=C(c1ccc(O)cc1)C1[C@H](c2ccccc2Br)[C@@H](c2ccccc2)NC12C(=O)Nc1ccc(Br)cc12 (stereo partly drawn) | 24.6% | 48.6% | 64.1% | 51.4% | 65.2% | 18.4% | 7.23% (active) | 58.5% | 64.9% | 61.7% | 55.6% | 33.8% | 50.9% | 7.04% (active) | 61.6% | -13.8% (active) | 18.4% | -25.6% (active)
CS(=O)(=O)Nc1ccc(-c2ccc3c(c2)ncn3-c2ccc(NC(=O)Nc3ccc(Br)cc3)cc2)cc1 | -24% (active) | 17.1% | 20.1% | 18.1% | 1.06% (active) | 26.7% | 5.29% (active) | 0.433% (active) | 59.8% | -8.48% (active) | -36.5% (active) | -18% (active) | 1.27% (active) | -35.1% (active) | 2.46% (active) | 18% | 2.79% (active) | -10.7% (active)
Cc1ccc(S(=O)(=O)c2nc(-c3ccccc3)oc2S(=O)(=O)CC(=O)N2CCCC2)cc1 | -53.4% (active) | -86.7% (active) | -87.2% (active) | -92.7% (active) | 68.4% | 18.4% | -92.8% (active) | 20.5% | -69.5% (active) | -70.4% (active) | -24.4% (active) | -99.3% (active) | -68.1% (active) | -40.7% (active) | 0.73% (active) | -91.1% (active) | 40.8% | -91.8% (active)
CCN1CCN(Cc2ccc(NC(=O)c3cccc(-n4cc(-c5ccc(NC(C)=O)nc5)nn4)c3)cc2C(F)(F)F)CC1 | 80.6% | 99% | 158% | 98% | 96.6% | 127% | 131% | 101% | 100% | 100% | 144% | -39.8% (active) | 109% | 70.4% | 86.3% | 115% | 22.9% | 74%
Cn1c(O)c(N=Nc2nc(-c3cc4ccccc4oc3=O)cs2)c2cc(Br)ccc21 | 96.6% | 79.2% | 86.5% | 80.9% | 57.7% | 64.2% | 96.4% | 17.5% | 68.4% | 82.8% | 59.6% | 106% | 99.8% | 77.4% | 48.9% | 97.7% | 95.5% | 41.8%
O=C(Nc1ccc(OCc2ccccc2)cc1)Nc1ccc(Cl)c(C(F)(F)F)c1 | -30.4% (active) | 2.36% (active) | 18.5% | 11.2% | -29.7% (active) | 19% | 7.77% (active) | -0.0644% (active) | 1.39% (active) | -2.54% (active) | -15.9% (active) | -1.55% (active) | 13% | 2.34% (active) | 2.43% (active) | 21.4% | 1.83% (active) | -36% (active)
O=C(Nc1nc2ccc([N+](=O)[O-])cc2s1)Nc1ccccc1I | -27.9% (active) | 11% | 5.55% (active) | 14.4% | -7.59% (active) | 19.7% | 14.4% | 9.12% (active) | -5.83% (active) | -16.7% (active) | -18.9% (active) | -7.59% (active) | 7.65% (active) | -13.9% (active) | -18.8% (active) | 4.48% (active) | 2.86% (active) | -25.8% (active)
CC1=C2C(=C[C@@](C)(CO)[C@@H]2O)/C(=N\N)[C@](C)(O)C12CC2 | 56.2% | 1.18% (active) | -42.8% (active) | -21.7% (active) | -24.7% (active) | -11.3% (active) | -24.4% (active) | -12.5% (active) | -43.2% (active) | -11.8% (active) | -71.7% (active) | -63.8% (active) | -9.56% (active) | -6.87% (active) | 19.1% | -76.6% (active) | 7.94% (active) | -90.8% (active)
Brc1ccc(/C=N/Nc2ncnc3sc4c(c23)CCN(Cc2ccccc2)C4)cc1 | 48.5% | 3.8% (active) | 99.9% | 43.7% | 107% | 94.6% | 33% | 48.3% | 68.8% | 91.6% | 102% | 73.5% | 35% | 42.8% | 33.3% | 91.4% | 50.2% | -7.6% (active)
COc1ccc2[nH]c(=O)c(CSc3cccc(N)c3)cc2c1 | 44.8% | 59.2% | 91.6% | 49.8% | 94.5% | 74.1% | 66.9% | 95% | 73% | 37.5% | 75.1% | 31.6% | 25% | 31% | 52.5% | 44.6% | 4.43% (active) | 34.7%
O=C(c1ccc(Cl)cc1)C1[C@H](c2ccccc2Br)[C@@H](c2ccccc2)NC12C(=O)Nc1ccc(Br)cc12 (stereo partly drawn) | 7% (active) | 13.7% | 19.2% | 23.2% | 36.2% | 21.2% | -8.88% (active) | 12% | -67% (active) | 21.3% | 54.8% | -39.7% (active) | 7.29% (active) | -2.68% (active) | 3.99% (active) | -13.2% (active) | 11.8% | -39.8% (active)
O=C(Nc1ccncc1)c1ccc(-n2c(=O)[nH]c3ccccc3c2=O)cc1 | 100% | 96% | 100% | 93.3% | 99.3% | 107% | 113% | 92.4% | 103% | 81.7% | 92.6% | 103% | 101% | 92.3% | 99.1% | 107% | 110% | 69.6%
